Experimental data reported in PubChem BioAssay (NCATS).
“And” between values parts separate entries of the source, which are not always exact repeats. Equal entries are not always repeated. Records with an inconclusive call do not appear. More than one record can exist for a structure, and the calls need not agree. The source made the active and inactive calls. Unless noted, the call rests on the fitted dose curve; in most records, active means well fitted curve in the direction sought with a large enough effect; inconclusive means small, poorly fitted or top-dose-only effect, or another doubt; inactive means no such curve, though single readings can be large; an effect the other way counts as inactive or inconclusive.

Assays:
[1] = qHTS profiling for inhibitors of Plasmodium falciparum (3D7) proliferation (AID 743322; call rule not given here;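 further: infected erythrocytes exposed to compound for 72 h before lysis; 100% = DMSO vehicle wells and 0% = 0.29 µM artemisinin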); conditions: P. falciparum 3D7 proliferation; at 28.7 µM (top of the series) unless noted
Summary of the method: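 Parasite DNA was quantified by SYBR Green I fluorescence (ex 485, em 535 nm) after overnight lysis in saponin/Triton buffer at room temperature. Cultures at 0.3% parasitemia and 2.5% hematocrit were first exposed to compound for 72 h at 37 C; signals were normalised to artemisinin (0.29 uM) and vehicle wells.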

[2] = qHTS profiling for inhibitors of Plasmodium falciparum (DD2) proliferation (AID 743323; call rule not given here); conditions: lower = more inhibition; at 28.7 µM (top of the series) unless noted
Summary of the method: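 P. falciparum Dd2-infected erythrocytes (0.3% parasitemia, 2.5% hematocrit) exposed 72 h at 37 C, 5% CO2. Lysis with SYBR Green, overnight at room temperature, fluorescence 485/535 nm; normalized to 0.29 uM artemisinin and DMSO.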

[3] = biological target: Hexokinase-4 (Homo sapiens) + Glucokinase regulatory protein (Homo sapiens) (UniProt P35557+Q14397); assay: qHTS assay for inhibitors of recombinant human GCK-GKRP interaction: Diaphorase-coupled assay (AID 743205)
Chain of Hexokinase-4 (Homo sapiens) + Glucokinase regulatory protein (Homo sapiens) (P35557 whole entry, looked up): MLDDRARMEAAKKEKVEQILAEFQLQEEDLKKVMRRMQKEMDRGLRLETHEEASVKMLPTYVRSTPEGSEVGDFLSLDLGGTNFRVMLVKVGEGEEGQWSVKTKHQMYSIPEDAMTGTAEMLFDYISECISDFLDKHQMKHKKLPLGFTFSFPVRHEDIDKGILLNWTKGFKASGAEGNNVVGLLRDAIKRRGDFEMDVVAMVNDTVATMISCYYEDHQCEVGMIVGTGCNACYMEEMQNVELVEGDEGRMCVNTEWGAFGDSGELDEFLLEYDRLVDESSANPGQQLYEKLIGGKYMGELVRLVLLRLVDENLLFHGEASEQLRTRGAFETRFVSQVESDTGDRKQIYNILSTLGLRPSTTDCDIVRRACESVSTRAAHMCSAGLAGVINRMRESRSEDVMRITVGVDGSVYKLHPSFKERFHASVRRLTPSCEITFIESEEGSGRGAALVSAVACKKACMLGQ
Chain of Hexokinase-4 (Homo sapiens) + Glucokinase regulatory protein (Homo sapiens) (Q14397 whole entry, looked up): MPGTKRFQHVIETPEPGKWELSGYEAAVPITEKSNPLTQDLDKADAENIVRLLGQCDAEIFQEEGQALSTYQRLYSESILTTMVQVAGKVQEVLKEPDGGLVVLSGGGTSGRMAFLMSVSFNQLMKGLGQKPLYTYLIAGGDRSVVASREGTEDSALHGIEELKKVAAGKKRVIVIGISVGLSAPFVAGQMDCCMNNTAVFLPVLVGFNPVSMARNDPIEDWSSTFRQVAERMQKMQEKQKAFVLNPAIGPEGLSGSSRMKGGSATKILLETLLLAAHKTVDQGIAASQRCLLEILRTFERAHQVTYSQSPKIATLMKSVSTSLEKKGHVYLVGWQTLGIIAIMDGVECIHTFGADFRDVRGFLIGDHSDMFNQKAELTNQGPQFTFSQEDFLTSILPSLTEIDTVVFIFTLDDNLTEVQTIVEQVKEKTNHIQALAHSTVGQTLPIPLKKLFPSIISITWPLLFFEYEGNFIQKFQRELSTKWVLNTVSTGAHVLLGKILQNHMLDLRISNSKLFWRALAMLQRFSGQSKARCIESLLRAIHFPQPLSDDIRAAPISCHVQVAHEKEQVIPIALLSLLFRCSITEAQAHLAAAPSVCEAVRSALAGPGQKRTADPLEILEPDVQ
Summary of the method: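 Signal derives from resorufin generated by diaphorase, linked to GCK turnover of glucose (5 mM) and ATP (0.4 mM). Enzyme complex was added after a 20-minute compound preincubation and monitored for 30 minutes.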

[4] = qHTS assay for cell viability of HEK293 cells (AID 743288); conditions: ATP luminescence (CellTiter-Glo), 18 h, stronger effect = lower value; further: on the % scale 0 is the no-effect control and ±100 the full control effect; nearly all actives have a fitted effect of over 50% in size
Summary of the method: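 HEK293, 18 h, 37 C, ATP luminescence. Cells at 2,000/well were allowed at least 5 h to settle before dosing; CellTiter-Glo developed 30 min at RT.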

[5] = qHTS assay for cell viability of the p53RE-bla HCT-116 cell line (AID 743292); further: on the % scale 0 is the no-effect control and ±100 the full control effect; nearly all actives have a fitted effect of over 55% in size
Summary of the method: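 After plating at 4,000 cells per well and a 5 h rest at 37 C, HCT-116 cells carrying p53RE-bla received test chemicals in DMSO. Sixteen hours later at 37 C, CellTiter-Glo was added and luminescence recorded following 30 min at room temperature.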

[6] = qHTS Assay for Identifying Gametocytocidal Compounds (AID 743244); further: potency means the concentration at half of the fitted maximal effect;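 on max response: on the % scale 0 is the no-effect control and ±100 the full control effect; actives lower the fluorescent signal which means gametocytes are killed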; conditions: P. falciparum 3D7 stage III-V gametocytes, alamarBlue, 72 h; max response: stronger effect = lower value
Summary of the method: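 Fluorescence at Ex 525/Em 598 nm, recorded 24 h after alamarBlue addition, reports residual metabolic activity of 3D7 gametocytes (stages III–V) following 72 h compound exposure at 37 °C, 5% CO2.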

[7] = qHTS profiling for inhibitors of Plasmodium falciparum (HB3) proliferation (AID 743324); conditions: Plasmodium falciparum HB3 blood-stage proliferation; at 28.7 µM (top of the series) unless noted;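 further: 100% = DMSO vehicle wells and 0% = artemisinin-treated control wells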
Text: Plasmodium falciparum is a virulent malarial parasite that kills 1-2 million people worldwide each year. Transmitted by mosquitoes, the sporozoite form of the parasite enters the blood stream to infect hepatocytes, where they become merozoites that infect red blood cells (erythrocytes). Within erythrocytes, merozoites begin a […] cycle of growth and division, after which the parasite is released to infect new red blood cells. Gametocytes, which form within erythrocytes as well, circulate in the bloodstream and are ingested by the mosquito, thereby completing the life cycle. To profile malarial isolates for differential chemical responses and to identify inhibitors of malarial growth, an assay that measures P. falciparum growth and replication within erythrocytes was employed. This assay uses a DNA binding fluorescent dye (SYBR Green) to detect parasite DNA following cell lysis. Because mature erythrocytes lack DNA, only Plasmodium-derived DNA is detected.
For screening 3 ul culture medium was dispensed into 1536 well black clear bottom plates (Aurora Biotechnologies) using a Multidrop Combi (Thermo Fisher Scientific Inc.), 23 nL compounds in DMSO were added by a pin tool (Kalypsys), and 5 ul of erythrocytes infected with P. falciparum (0.3% parasitemia, 2.5% hematocrit final concentration) were added. The plates were incubated at 37 C in a humidified incubator in 5% CO2 for 72 h, and 2 ul lysis buffer (20 mM Tris HCl, 10 mM EDTA, 0.16% saponin, […]% triton X, 10X SYBR Green I supplied as 10,000X […] by Invitrogen) was added to each well. The plates were mixed for 25 sec with gentle shaking and incubated overnight at room temperature in the dark. The following morning, fluorescence intensity at 485(14) nm excitation and 535(25) nm emission wavelengths was measured on an EnVision (Perkin Elmer) plate reader. Plate reads were normalized relative to the control inhibitor (0.29 uM artemisinin) and vehicle (DMSO) wells present on each plate and then corrected by an algorithm using vehicle-only control plates at the beginning and end of the compound plate stack.

For CN(C)CC[C@@H](c1ccc(Cl)cc1)c1ccccn1, the remaining parasite growth % (stronger effect = lower value) [1] was 85.4% and the activity, percent of control [2] was 44.8%.

With CN(C)CCC=C1c2ccccc2CCc2ccccc21 the outcome [3] was “inactive”, the max response [4] was -2.39% (inactive) and -37.1% (inactive) and the Potency [5] was “inactive”.

In the case of CN(C)CCCN1c2ccccc2Sc2ccc(Cl)cc21, the outcome [3] is reported as “inactive”, the max response [4] is reported as -23.7% (inactive) and the Potency [5] is reported as “inactive”.

For C[C@@H]1CCN(C(=O)[C@H](CCCN=C(N)N)NS(=O)(=O)c2cccc3c2NC[C@H](C)C3)[C@@H](C(=O)O)C1, the max response [6] was -0.0233% (inactive).

With CO/N=C(\C(=O)N[C@@H]1C(=O)N2C(C(=O)O)=C(CSc3nc(=O)c(O)nn3C)CS[C@H]12)c1csc(N)n1 the max response [6] was -6.47% (inactive).

In the case of CS(=O)(=O)c1ccc([C@@H](O)[C@@H](CF)NC(=O)C(Cl)Cl)cc1, the max response [6] is reported as 23.9% (inactive).

With O=C1Nc2ccc(Cl)cc2[C@@](C#CC2CC2)(C(F)(F)F)O1 the max response [6] was -21.2% (inactive), the remaining parasite growth % (stronger effect = lower value) [1] was 6.68% [at 57.5 µM] and the activity, percent of control [2] was 22.7% [at 57.5 µM]. For the same molecule, the remaining proliferation (% of control), lower = more inhibition [7] was 11.8% [at 57.5 µM].

In the case of NC(=O)c1ncn([C@@H]2O[C@H](CO)[C@@H](O)[C@H]2O)c1N, the max response [6] is reported as -0.312% (inactive) and 4.68% (inactive), the remaining parasite growth % (stronger effect = lower value) [1] is reported as 104% and the activity, percent of control [2] is reported as 121%.

With Cc1ccc(C(C)C)cc2c(C)ccc1-2 the max response [6] was 3.45% (inactive).

For O=C(O)c1ccccc1O, the max response [6] was 6.2% (inactive) and -5.06% (inactive).

With CC[C@@]1(c2ccccc2)NC(=O)N(C)C1=O the max response [6] was 7.9% (inactive).

For CCCCCCCCCCCCCCCCCCOCC(O)CO (centres undefined), the max response [6] was 1.98% (inactive).

With CC(=O)c1ccc2c(c1)N(CCCN(C)C)c1ccccc1S2 the max response [6] was -10.5% (inactive).

For O=c1cc(CO)occ1O, the max response [6] was 1.55% (inactive) and -0.506% (inactive).

For CN(C)CCN(Cc1ccccc1)c1ccccn1, the max response [6] was -8.07% (inactive).

With O=c1cc[nH]c(=S)[nH]1 the max response [6] was 12.7% (inactive).

With CCOc1ccc2ccccc2c1C(=O)N[C@@H]1C(=O)N2[C@@H]1SC(C)(C)[C@@H]2C(=O)O the max response [6] was -1.05% (inactive).

Molecule CCCCN(CCCC)CC(O)c1cc(Cl)cc2c1-c1ccc(Cl)cc1/C2=C/c1ccc(Cl)cc1 (centres undefined) has a remaining parasite growth % (stronger effect = lower value) [1] of 0.77%, an activity, percent of control [2] of 1.35% and a remaining proliferation (% of control), lower = more inhibition [7] of 1.36%.

With O=C(CCCN1CCN(c2ccccn2)CC1)c1ccc(F)cc1 the max response [6] was 11.2% (inactive).

In the case of O=C(O)[C@@H]1CSCN1, the max response [6] is reported as -11.5% (inactive).

With Nc1ccc(S(=O)(=O)NC(=O)c2ccccc2)cc1 the max response [6] was 7.19% (inactive).

In the case of Cc1cc(O)cc2c1O[C@](C)(CCC[C@H](C)CCC[C@H](C)CCCC(C)C)CC2, the max response [6] is reported as -2.34% (inactive) and 0.0933% (inactive).

In the case of CC1(C)CO[C@@H](CC(=O)O)CN1, the max response [6] is reported as 28.1% (inactive).

With CCOC(=O)[C@H](CCc1ccccc1)N[C@@H](C)C(=O)N1C(=O)N(C)C[C@H]1C(=O)O the max response [6] was 6.96% (inactive).

With CC(=O)Oc1c(C)c(C)c2c(c1C)CC[C@@](C)(CCC[C@H](C)CCC[C@H](C)CCCC(C)C)O2 the max response [6] was -2.38% (inactive) and 13.2% (inactive) and -6.36% (inactive).

For Oc1cn2c(n1)Nc1ccc(Cl)c(Cl)c1C2, the max response [6] was 2.25% (inactive) and 14.5% (inactive).

With CC(=O)O[C@@]12CO[C@@H]1C[C@H](O)[C@@]1(C)C(=O)[C@H](O)C3=C(C)[C@@H](OC(=O)[C@H](O)[C@@H](NC(=O)OC(C)(C)C)c4ccccc4)C[C@@](O)([C@@H](OC(=O)c4ccccc4)[C@H]21)C3(C)C the Potency [6] was 18.7 µM (active), the max response [6] was -16.9% (inactive) and the remaining parasite growth % (stronger effect = lower value) [1] was 7.64% and -0.123%. For the same molecule, the activity, percent of control [2] was 14.2% and 11.9% and the remaining proliferation (% of control), lower = more inhibition [7] was 0.549% and 1.1%.

With CC(C)(C)NCC(O)COc1ccc(NC(=O)NC2CCCCC2)cc1 (centres undefined) the max response [6] was 11.9% (inactive).

In the case of COc1cc(C(=O)N2CCOCC2)cc(OC)c1OC, the max response [6] is reported as -5.92% (inactive) and 13.8% (inactive).

With CC1(C)S[C@@H]2[C@H](NC(=O)Cc3ccccc3)C(=O)N2[C@H]1C(=O)O (tested in a mixture with another compound) the max response [6] was -2.5% (inactive).

For CN1[C@@H]2CC(OC(=O)[C@H](CO)c3ccccc3)C[C@H]1[C@@H]1O[C@@H]12 (some centres undefined), the max response [6] was 9.71% (inactive) and 1.92% (inactive).

For COc1cc2[nH]c(=O)[nH]c(=O)c2cc1OC, the max response [6] was 5.15% (inactive).

In the case of N[C@H](C(=O)O)c1ccc(O)cc1, the max response [6] is reported as -1.91% (inactive).

In the case of Cn1cc[nH]c1=S, the max response [6] is reported as -4.61% (inactive).

With O=C(O)Cc1sc(-c2ccccc2)nc1-c1ccc(Cl)cc1 the max response [6] was -5.46% (inactive) and 46.6% (inactive) and 14.6% (inactive).

In the case of Cc1c(Cl)cccc1Nc1ccccc1C(=O)O, the max response [6] is reported as -7.91% (inactive).

In the case of O=C1O[C@H](CO)[C@@H](O)[C@H](O)[C@H]1O, the max response [6] is reported as -3.17% (inactive).

With Cc1ncc(COP(=O)(O)O)c(C=O)c1O the max response [6] was 5.05% (inactive).
